Only some compounds are listed: those with a hit (about 18% of all), similar ones and a draw of the others.
DT40 TDP1 CPT – qHTS for Inhibitors of human tyrosyl-DNA phosphodiesterase 1 (TDP1): qHTS in cells in presence of CPT; chicken DT40 Tdp1-/-;hTDP1 cells + 20 nM CPT, ATP luminescence, 48 h; AID 686979, 2013; actives 12% (n = 420,000); Potency, µM (titrated, usually from 46.2 µM), inactives show top-dose activity change, negative = growth inhibition, hits mostly inhibitors; also: nearly all actives have a fitted effect of over 55% in size
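Chicken DT40 Tdp1-/- cells complemented with human TDP1, 400 cells/well, exposed to compounds plus 20 nM camptothecin for at least 48 h at 37 C; viability read as ATP content by CellTiter-Glo luminescence.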
PLK1 PBD block – qHTS for Inhibitors of PLK1-PDB (polo-like kinase 1 - polo-box domain): Primary Screen. actives 2.8% (n = 360,000). Plk1 PBD binding of FITC phosphopeptide, fluorescence polarization. Potency, µM, without a hit: max response, negative = inhibition, hits mostly inhibitors; also: series mostly up to about 57 µM; nearly all actives have a fitted effect of over 65% in size
TDP1 inh – qHTS Assay for Inhibitors of Tyrosyl-DNA Phosphodiesterase (TDP1); Tyrosyl-DNA phosphodiesterase 1 (Homo sapiens), Q9NUW8; recombinant TDP1, AlphaScreen DNA substrate cleavage; actives 0.28% (n = 350,000); Potency, µM (top dose mostly 130 µM), for inactives: at the highest dose activity change, negative = inhibition, usual class: inhibitors; AID 485290, 2010; also: nearly all actives have a fitted effect of over 40% in size
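E. coli-derived human Tdp1, 1 nM final. Cpd preinc 15 min RT; substrate 15 nM final, 5 min RT; AS bead mix 10 ug/ml final, 10 min RT. Signal loss = tyrosine-FITC cleavage. No-enzyme wells = max signal.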
GCN5L2 inh – qHTS Assay for Inhibitors of GCN5L2. actives 0.21% (n = 390,000). GCN5L2 HAT assay, ThioGlo1 CoA-SH fluorescence. Potency, µM (doses to about 58.9 µM), without a hit: top-dose activity change, negative = inhibition, actives largely listed as inhibitors. AID 504327, 2011
Target sequence (Q92830 whole entry, looked up): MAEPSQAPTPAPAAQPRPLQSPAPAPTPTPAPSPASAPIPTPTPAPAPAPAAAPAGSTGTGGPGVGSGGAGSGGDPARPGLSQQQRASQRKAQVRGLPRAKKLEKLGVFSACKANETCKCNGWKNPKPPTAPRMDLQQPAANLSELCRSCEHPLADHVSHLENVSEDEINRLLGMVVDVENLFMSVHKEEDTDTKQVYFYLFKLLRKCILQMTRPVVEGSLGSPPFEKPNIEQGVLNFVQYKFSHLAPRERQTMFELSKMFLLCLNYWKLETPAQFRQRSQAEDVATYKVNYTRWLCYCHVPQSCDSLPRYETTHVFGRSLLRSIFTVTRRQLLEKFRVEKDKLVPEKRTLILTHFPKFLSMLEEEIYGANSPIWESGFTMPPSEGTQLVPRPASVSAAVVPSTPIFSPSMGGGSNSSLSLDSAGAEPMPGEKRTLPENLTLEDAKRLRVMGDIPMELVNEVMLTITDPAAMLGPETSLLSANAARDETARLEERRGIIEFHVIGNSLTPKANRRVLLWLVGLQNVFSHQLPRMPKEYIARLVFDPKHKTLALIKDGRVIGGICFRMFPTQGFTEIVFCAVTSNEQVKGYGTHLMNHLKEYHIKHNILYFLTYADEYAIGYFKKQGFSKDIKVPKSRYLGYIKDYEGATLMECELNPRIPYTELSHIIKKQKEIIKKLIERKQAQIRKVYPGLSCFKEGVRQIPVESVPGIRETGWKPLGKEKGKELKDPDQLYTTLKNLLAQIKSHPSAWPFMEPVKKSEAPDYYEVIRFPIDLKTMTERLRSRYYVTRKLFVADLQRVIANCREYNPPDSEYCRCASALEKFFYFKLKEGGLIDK
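Fluorescence readout, Ex340nm/Em540nm: ThioGlo1 (50uM final) reacts with free CoA thiol released as 20nM GCN5L2 acetylates H3(1-25) peptide (75uM) using acetyl-CoA (70uM). Compound and enzyme sat 15 min beforehand; 20 min room-temperature reaction.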
VDR inhibitor – Inhibitors of the vitamin D receptor (VDR): qHTS. Vitamin D3 receptor (Homo sapiens), P11473. VDR-SRC2-3 peptide fluorescence polarization, 2 h. Potency, µM, for the others: max response, negative = inhibition, actives largely listed as inhibitors. actives 0.93% (n = 400,000)
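Two reagent solutions held at 4 deg C in the dark were dispensed, compounds pinned at 23 nl, and the mixture incubated 2 h at room temperature. Read-out: fluorescence polarization of VDR–SRC2-3 peptide binding.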
DT40 TDP1 no CPT – qHTS for Inhibitors of human tyrosyl-DNA phosphodiesterase 1 (TDP1): qHTS in cells in absence of CPT. DT40 Tdp1-/- hTDP1 cells, no CPT, ATP luminescence, 48 h. Potency, µM (top dose mostly 46.2 µM), for the others: at the top dose activity change, negative = growth inhibition, hits mostly inhibitors. actives 15% (n = 420,000). AID 686978, 2013; also: nearly all actives have a fitted effect of over 55% in size
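Seeded 400 DT40-hTDP1 cells/well (vehicle DMSO, no 20 nM CPT); pinned compounds; ≥48 hr at 37 °C; CellTiter-Glo luminescence as viability measure.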
* marks the source's active call; other numbers are inactive results; ! = repeats disagree; [ ] = another dose, or the depositor's remark. Calls follow the shape of the dose curve; as a rule, active = well fitted curve in the direction sought with a large enough effect; inconclusive = small, poorly fitted or top-dose-only effect, or another doubt; inactive = no such curve, though single readings can be large; an effect the other way counts as inactive or inconclusive. % is scaled to controls: 0 for no effect and ±100 for the full control effect; potency is read from the fitted curve at half-maximal effect.

`COc1ccc(C2=Nc3ccccc3N(C(=O)c3ccc4ncccc4c3)C2C(=O)NC(C)(C)C)cc1` (stereo unspecified) gave DT40 TDP1 CPT 13µM*, PLK1 PBD block -9.3% and DT40 TDP1 no CPT 23.1µM*.
O=C(c1ccc(Cl)cc1)C1CCN(C(=O)C2CC2)CC1 was read as DT40 TDP1 CPT -49.4%, PLK1 PBD block 1.9%, TDP1 inh 2.1%, GCN5L2 inh 14.1µM*, VDR inhibitor 8.0% and DT40 TDP1 no CPT inconclusive.
For C[C@H]1C(=O)N(C)CCN1Cc1cn(C)nc1-c1ccc(Oc2ccccc2)cc1 the results were DT40 TDP1 CPT inconclusive, PLK1 PBD block 2.1%, TDP1 inh 0.0%, GCN5L2 inh 0.0%, VDR inhibitor 9.5% and DT40 TDP1 no CPT inconclusive.
Screening N#CCCn1c(=O)c(-c2ccc(F)cc2)nc2cnc(Oc3ccccc3)nc21 returned DT40 TDP1 CPT 12.4%, GCN5L2 inh inconclusive, VDR inhibitor -2.7% and DT40 TDP1 no CPT -18.7%.
For CCOc1ccc(CSCCNC(=S)Nc2ccccc2)cc1 the results were DT40 TDP1 CPT 23.1µM*, PLK1 PBD block -1.5%, TDP1 inh 1.9%, GCN5L2 inh -7.1%, VDR inhibitor -21.1% and DT40 TDP1 no CPT 23.1µM*.
`O=C(NCc1cccc(F)c1)C1CCN(c2nn3cc(-c4ccc(F)cc4)nc3s2)CC1` gave DT40 TDP1 CPT -26.3%, TDP1 inh 1.2%, GCN5L2 inh -1.2%, VDR inhibitor 8.5% and DT40 TDP1 no CPT inconclusive.
C=C(C)CSc1[nH]c(=O)cc(C)c1C#N was read as DT40 TDP1 CPT -0.4%, PLK1 PBD block -6.8%, TDP1 inh -1.2%, GCN5L2 inh 0.7%, VDR inhibitor -0.6% and DT40 TDP1 no CPT -0.1%.
CCn1c(SCC(=O)N2CCCc3ccccc32)nc2cccnc21 was read as DT40 TDP1 CPT inconclusive, PLK1 PBD block -7.3%, TDP1 inh 4.5%, GCN5L2 inh -0.1%, VDR inhibitor 8.4% and DT40 TDP1 no CPT 18.4µM*.
For CCn1c(-c2cccn(Cc3ccccc3)c2=O)n[nH]c1=S the results were DT40 TDP1 CPT 4.7%, PLK1 PBD block -14.5%, TDP1 inh inconclusive, GCN5L2 inh -2.5%, VDR inhibitor -6.1% and DT40 TDP1 no CPT -9.3%.
`O=C(Oc1cccc2c(O)cccc12)c1ccco1` gave DT40 TDP1 CPT 20.6µM*, PLK1 PBD block inconclusive, VDR inhibitor 5.3% and DT40 TDP1 no CPT 11.6µM*.
`O=S1(=O)N=C(Nc2nncs2)c2ccccc21` gave DT40 TDP1 CPT -2.9%, PLK1 PBD block 23.8µM*, TDP1 inh 0.9%, GCN5L2 inh -8.8%, VDR inhibitor -24.0% and DT40 TDP1 no CPT -8.4%.
Screening COC(=O)c1cc(NC(=O)c2cc(C(C)(C)C)nn2Cc2ccc(F)cc2)ccc1N1CCOCC1 returned DT40 TDP1 CPT inconclusive, PLK1 PBD block 4.2%, TDP1 inh 1.3%, GCN5L2 inh -10.2%, VDR inhibitor 8.3% and DT40 TDP1 no CPT 18.4µM*.
For Cc1ccc2nc(N/N=C/c3ccco3)cc(C)c2c1 the results were DT40 TDP1 CPT 8.2µM*, PLK1 PBD block 0.7%, TDP1 inh 9.6%, GCN5L2 inh -16.2%, VDR inhibitor 4.6% and DT40 TDP1 no CPT 10.3µM*.
For Cc1ccccc1-c1noc(-c2ccc(N3CCC(C)CC3)c([N+](=O)[O-])c2)n1 the results were DT40 TDP1 CPT -25.4%, TDP1 inh 2.9%, GCN5L2 inh -1.4%, VDR inhibitor 13.9% and DT40 TDP1 no CPT -12.2%.
Cc1ccccc1NC(=S)Nc1cccc2cnccc12 was read as DT40 TDP1 CPT inconclusive, PLK1 PBD block inconclusive, TDP1 inh -5.1%, GCN5L2 inh -1.5%, VDR inhibitor -2.2% and DT40 TDP1 no CPT inconclusive.
CN(c1ccc(C(=O)N2CCN(c3ccc(F)cc3)CC2)cc1)S(C)(=O)=O was read as DT40 TDP1 CPT 13µM*, PLK1 PBD block 3.36µM*, TDP1 inh 2.2%, GCN5L2 inh -12.1%, VDR inhibitor -17.6% and DT40 TDP1 no CPT inconclusive.
`O=C(CCN1CCCCC1)c1cccc(Cl)c1` gave DT40 TDP1 CPT 20.6µM*, PLK1 PBD block inconclusive, VDR inhibitor inconclusive and DT40 TDP1 no CPT inconclusive.
Screening COc1ccc(C(=O)Nc2ccc(O)c3c(=O)cc(-c4cccc(Cl)c4)oc23)cc1 returned DT40 TDP1 CPT -17.0%, PLK1 PBD block -2.7%, GCN5L2 inh -0.2%, VDR inhibitor -11.9% and DT40 TDP1 no CPT -19.0%.
`CCN(CC)/C(N)=N/c1nc(C)cc(C)n1` gave DT40 TDP1 CPT 5.9%, PLK1 PBD block -3.4%, TDP1 inh 0.0%, GCN5L2 inh -4.7%, VDR inhibitor -9.6% and DT40 TDP1 no CPT 2.4%.
Screening CC1(C)CC(=O)C=C(c2ccc(-c3ccc(OC(F)(F)F)cc3)cc2)C1=O returned DT40 TDP1 CPT 16.4µM*, PLK1 PBD block -5.3% and DT40 TDP1 no CPT 10.3µM*.
For CC(C)(C)c1ccc(C(=O)Nc2ccc(O)c3c(=O)cc(-c4cccc(Cl)c4)oc23)cc1 the results were DT40 TDP1 CPT 5.8µM*, PLK1 PBD block -4.0%, GCN5L2 inh -29.2%, VDR inhibitor -13.4% and DT40 TDP1 no CPT 7.31µM*.
For N#Cc1ccc(-c2nc3ccc(Br)cn3c2Cc2cccc(Cl)c2)cc1 the results were DT40 TDP1 CPT inconclusive, PLK1 PBD block -4.8% and DT40 TDP1 no CPT 20.6µM*.
Screening O=C(CNC(=O)c1cccc(Cl)c1)OC(C(=O)Nc1cc(C(F)(F)F)ccc1Cl)c1ccccc1 (stereo unspecified) returned TDP1 inh -0.9%.
Screening CCOc1ccccc1CNc1ccc2cc(S(=O)(=O)N3CCC(C)CC3)ccc2n1 returned DT40 TDP1 CPT inconclusive, TDP1 inh 0.0%, GCN5L2 inh -15.0%, VDR inhibitor 16.2% and DT40 TDP1 no CPT 23.1µM*.

High-throughput results (PubChem BioAssay)
